# Screening results deposited in PubChem BioAssay by National Center for Advancing Translational Sciences (NCATS).
# This is a sample that favours compounds with a hit; in the whole collection about 5.8% have one here.
# PINK1 modulator: modulators of PINK1 expression; PINK1 immunofluorescence, high-content cytometry, 24 h; Potency, µM (top dose mostly 76.6 µM), without a hit: at the top dose activation (PINK1 increase), actives largely listed as activators; 410,000 compounds, 0.2% hits; AID 624263; active = well fitted activation curve with a large enough effect; inconclusive = small, poorly fitted or top-dose-only effect; cell line not stated here; also: % of control where 0% means no effect; nearly all actives have a fitted effect of over 65% in size
#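 A stable cell line was treated with compounds at 5 concentrations for 24 hours, with CCCP as control. PINK1 levels and mitochondrial localization were measured by immunofluorescence with mitochondrial, cell and nuclear markers after fixation, read by laser-scanning cytometry.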
# KB-3-1 cytotox: kills parental KB-3-1 adenocarcinoma cells. KB-3-1 viability, CellTiter-Glo ATP luminescence, 72 h. Potency, µM (highest dose often 46.1 µM), hits mostly cytotoxic. 400,000 compounds, 1.4% hits. AID 1347075; also: % is scaled to controls: 0 for no effect and ±100 for the full control effect; nearly all actives have a fitted effect of over 60% in size
#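 Luminescent ATP read-out (CellTiter-Glo) measures survival of drug-naive KB-3-1 cells after 72 h compound exposure at 37 °C. Titration series was screened from lowest to highest concentration, with DMSO vehicle plates as background controls.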
# KB-V1 MDR tox: kills drug-selected multidrug resistant KB-V1 cells | KB-V1 MDR cells viability, CellTiter-Glo, 72 h | Potency, µM (doses to about 46.1 µM), hits mostly cytotoxic | 400,000 compounds, 3.4% hits; also: % is scaled to controls: 0 for no effect and ±100 for the full control effect; nearly all actives have a fitted effect of over 60% in size
#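 Cells of the MDR subline KB-V1 are plated, dosed with compound at multiple concentrations, and incubated 72 h at 37 degrees C; CellTiter-Glo is then added and luminescence read after 10 min.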
# MCF10A rereplic: DNA re-replication induction in MCF 10a cells; Potency, µM (titrated, usually from 46.1 µM), for the others: top-dose activity, positive = re-replication, hits mostly activators; AID 624296; MCF 10A DNA re-replication, Hoechst nuclear intensity, 48 h; 350,000 compounds, 2.9% hits; also: % of control where 0% means no effect; nearly all actives have a fitted effect of over 50% in size
# SW480 rerep: DNA re-replication induction in SW480 cells | SW480 DNA re-replication, Hoechst DNA content imaging, 48 h | Potency, µM (titrated, usually from 46.1 µM), for inactives: at the highest dose re-replication activation, most hits filed as activators | 340,000 compounds, 1.8% hits; also: % of control where 0% means no effect; nearly all actives have a fitted effect of over 55% in size
#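 Hoechst fluorescence of nuclei (405 nm excitation, 500-530 nm emission) measured by plate-scanning imager after 48 hr compound exposure at 37 C; re-replication scored as increased number of nuclei with elevated intensity.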
# ALOX12 inh: ALOX12 (human) lipoxygenase inhibition. P18054. purified 12hLO, xylenol orange hydroperoxide absorbance. Potency, µM (highest dose often 108 µM), without a hit: at the highest dose activity change, negative = inhibition, actives largely listed as inhibitors. 580,000 compounds, 1.1% hits; also: % is scaled to controls: 0 for no effect and ±100 for the full control effect
# Target sequence (P18054 whole entry, looked up): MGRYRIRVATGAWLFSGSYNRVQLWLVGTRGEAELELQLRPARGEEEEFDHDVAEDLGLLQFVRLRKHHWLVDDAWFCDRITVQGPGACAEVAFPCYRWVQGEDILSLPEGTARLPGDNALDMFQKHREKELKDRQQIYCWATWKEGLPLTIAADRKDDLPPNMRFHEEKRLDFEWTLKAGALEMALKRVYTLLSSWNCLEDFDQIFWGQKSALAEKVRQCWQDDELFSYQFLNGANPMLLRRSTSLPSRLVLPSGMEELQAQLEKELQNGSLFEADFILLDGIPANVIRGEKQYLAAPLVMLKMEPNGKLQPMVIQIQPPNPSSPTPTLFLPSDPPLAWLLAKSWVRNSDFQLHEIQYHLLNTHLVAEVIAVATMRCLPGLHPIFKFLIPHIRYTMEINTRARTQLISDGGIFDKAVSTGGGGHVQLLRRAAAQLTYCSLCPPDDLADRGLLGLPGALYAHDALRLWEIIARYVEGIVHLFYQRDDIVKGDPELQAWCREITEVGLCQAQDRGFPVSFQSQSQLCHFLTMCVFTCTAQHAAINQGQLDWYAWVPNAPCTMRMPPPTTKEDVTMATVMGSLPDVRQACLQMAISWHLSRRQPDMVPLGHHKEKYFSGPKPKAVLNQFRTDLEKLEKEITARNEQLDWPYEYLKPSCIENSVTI
#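 Purified human 12hLO at 150 nM in 25 mM Hepes, 0.01% Triton X-100, pH 7.0, preincubated 15 min at room temperature with compound. Reaction started with 40 uM arachidonic acid, 30 min at room temperature. Hydroperoxide measured by Fe-xylenol orange, 573/405 nm absorbance ratio.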
# An asterisk follows results filed as active; i = inactive; ? = inconclusive; nt = not tested or not shown; [ ] = remark or other dose. Unless noted, calls follow the shape of the dose curve; as a rule, active = well fitted curve in the direction sought with a large enough effect; inconclusive = small, poorly fitted or top-dose-only effect, or another doubt; inactive = no such curve, though single readings can be large; an effect the other way counts as inactive or inconclusive. Potency is read from the fitted curve at half-maximal effect.
SMILES,PINK1 modulator,KB-3-1 cytotox,KB-V1 MDR tox,MCF10A rereplic,SW480 rerep,ALOX12 inh
Cn1ncc(N=Cc2ccccc2)c1C(=O)Nc1cccc(Cl)c1,8%,?,?,18µM*,?,?
CCc1cccc(CC)c1NC(=O)c1ccc(CSc2ccccc2)cc1,nt,nt,nt,nt,nt,10%
COc1cc(/C=C/C(O)=C/C(=O)/C=C/c2ccc(O)cc2)ccc1O,27%,?,i,18µM*,?,13µM*
N#Cc1ccc(CS(=O)(=O)Cc2ccc(Cl)c(Cl)c2)cc1,nt,nt,nt,nt,nt,-14%
CC[C@]12c3[nH]c4ccc(Cl)cc4c3CCN1C(=O)[C@@H](CC(=O)NCCC1=CCCCC1)C[C@@H]2C(=O)N1CCN(C(=O)c2ccco2)CC1,3%,i,i,?,1%,25µM*
c1ccc(-c2nnsc2-c2ncc[nH]2)cc1,-1%,i,i,-6%,-2%,0%
Cc1cccc(/C=N/Nc2cc(N3CCOCC3)nc(N3CCOCC3)n2)c1,17%,?,15µM*,?,2.1µM*,0%
COc1ccc(C2(C(=O)NC3CCCc4c3[nH]c3c(Cl)cccc43)CCOCC2)cc1 (stereo unspecified),nt,nt,nt,nt,nt,-15%
Cc1ccc(NC(=O)CSc2nnc3scc(-c4ccccc4)n23)cc1,0%,i,i,nt,nt,-6%
O=C(CSc1ccc2ccccc2c1)N(C1CCCC1)C1CCS(=O)(=O)C1 (stereo unspecified),nt,nt,nt,nt,nt,5%
O=C(/C(=C/c1ccc(F)cc1)c1nc2ccccc2o1)c1ccccc1,nt,nt,nt,nt,nt,24%
CCn1cnnc1-c1nn(C)c2c1CN(C(=O)c1[nH]nc3c1CCc1cc(OC)ccc1-3)CC2,nt,nt,nt,nt,nt,77%
CCOc1ccc(-n2c(-c3ccccc3)c[n+]3c2CCCCC3)cc1,?,10µM*,?,3%,-14%,-6%
CCOCCCn1c(SCC(=O)Nc2ccccc2)nc2ccccc2c1=O,2%,i,i,-4%,-6%,-16%
CCn1nc(C)c(CCNC(=O)Nc2ccc(OC)cc2OC)c1C,nt,nt,nt,nt,nt,-6%
Cc1cccc(-c2ocnc2C(=O)Nc2cc(C)ccc2C)c1,nt,nt,nt,nt,nt,-12%
COCCNC(=O)C(OC(=O)CC1Sc2ccccc2NC1=O)c1ccncc1 (stereo unspecified),1%[38.3 µM],i,i,4.6µM*,3.7µM*,11%
CN1CCN(S(=O)(=O)c2ccc(NC(=O)Cn3cnc4ccccc4c3=O)cc2)CC1,nt,nt,nt,nt,nt,2%
CCS(=O)(=O)N1Cc2ccccc2CC1C(=O)Nc1nc2ccccc2s1 (stereo unspecified),5%,i,16µM*,17%,1%,-3%
CCc1cc(=O)oc2c3c(cc(OCC(=O)NCc4cccnc4)c12)OC(C)(C)CC3,0%,i,?,-37%,1%,-11%
COc1ccc(C(=O)Nn2c(C)nc3ccccc3c2=O)cc1,0%,i,i,-1%,-31%,-97%
O=C(CCl)N(c1ccccc1)C1CCS(=O)(=O)C1 (stereo unspecified),-2%,i,?,?,16µM*,5%
CCN=C1S/C(=C\c2cn(C(C)=O)nc2-c2ccccc2)C(=O)N1CC,1%[38.3 µM],i,18µM*,?,-20%,-10%
COc1ccc(-c2nc(CSC(C)C(=O)Nc3ccccc3)co2)cc1 (stereo unspecified),nt,nt,nt,nt,nt,-7%
Cc1noc(C)c1C(=O)N1CCC(Cc2ccccc2)CC1,-3%[38.3 µM],i,15µM*,6%,-2%,25%
SMILES,PINK1 modulator,KB-3-1 cytotox,KB-V1 MDR tox,MCF10A rereplic,SW480 rerep,ALOX12 inh
CCCCOCCCNC(=O)CCC(=O)NC1CCCCC1,nt,nt,nt,nt,nt,16%
O=C(c1ccco1)N(CC1CCCO1)c1nc(-c2ccccc2)cs1 (stereo unspecified),6%[38.3 µM],?,23µM*,?,26%,-14%
CCCNC(=O)COC(=O)c1ccccc1C(=O)c1ccc(Cl)c([N+](=O)[O-])c1,-1%,?,i,?,6.5µM*,0%
COc1cc2ccccc2cc1C(=O)N/N=C/c1cccnc1,6%,16µM*,?,-2%,1%,3%
COc1ccc(CC(=O)Nc2cccc(-c3nnc(-c4ccccc4)o3)c2)cc1OC,nt,?,?,21µM*,44%,-3%
Cc1ccc(NC(=O)c2cc(S(=O)(=O)N3CCOCC3)c(Br)s2)cc1,-2%,?,23µM*,1%,2%,12%
COc1ccccc1-c1nnc(SCC(=O)NC(C)c2ccc3c(c2)CCCC3)o1 (stereo unspecified),nt,nt,nt,nt,nt,2%
Cc1ccnc(NC(=O)c2cc(-c3ccc(Cl)s3)nc3ccccc23)c1,?,i,i,?,-295%,-27%
O=C(NCc1ccccc1)c1cccc(COc2ccc(Cl)cc2)c1,0%,i,18µM*,8%,9%,0%
CC(C)N(C(=O)Cn1cnc2c1c(=O)n(C)c(=O)n2C)c1ccccc1,nt,nt,nt,nt,nt,3%
Cc1nn(-c2ccccc2)c(C)c1CCC(=O)N1CCN(S(=O)(=O)c2ccc(F)cc2F)CC1,nt,nt,nt,nt,nt,-16%
CCC(=O)N1CCN(c2ccc(Cl)cc2NC(=O)Cc2ccc(Cl)cc2)CC1,-5%[38.3 µM],i,3.7µM*,-9%,9%,-13%
CCCCNC(=S)N(C)/N=C/c1ccc(OCC(=O)Nc2c(C)cc(C)cc2C)c(OC)c1,7%,i,i,18µM*,16µM*,-1%
CCOC(=O)C1CCCN(C(=S)NC(=O)c2cc(Br)ccc2Cl)C1 (stereo unspecified),10%,i,i,7%,16µM*,-8%
Cc1ccc(-n2c(C)cc(C(=O)COC(=O)c3c(C)noc3C)c2C)cc1,4%[38.3 µM],18µM*,6.5µM*,18%,16%,-16%
CCN1CCN(CCOc2ccc3c(=O)c(-c4ccccc4)coc3c2)CC1,nt,nt,nt,nt,nt,-30%
COc1ccc(-c2cc(C(=O)NCC3CCCO3)c3ccccc3n2)cc1 (stereo unspecified),-1%,i,i,-15%,-10%,-11%
CCOc1ccccc1Oc1c(C)oc2cc(OC(=O)N3CCOCC3)ccc2c1=O,-1%,i,23µM*,3%,-7%,16%
CCCCCOc1ccc(CSC(=N)N)cc1[N+](=O)[O-],-4%,?,18µM*,?,?,?
C=C(C)CN(CC)C(=O)/C=C/c1csc(C)n1,nt,nt,nt,nt,nt,7%
